MPTP block = mitochondrial permeability transition pore inhibitors, primary screen, biochemical, isolated mouse mitochondria, absorbance. Ca2+ swelling absorbance, 30 min. inhibition, % at 10 µM. 1.4% of 360,000 active. AID 602449, 2012;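 active = inhibition of 50% or more, scaled per plate between neutral and stimulator controls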;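 also: 0% = DMSO wells given calcium and 100% = 1 mM EGTA wells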
Pemphigus Ab inh = inhibitors of pemphigus antibody binding to DSG3, primary screen, biochemical, bead-based, flow cytometry, scFv-GFP; Desmoglein-3 (Homo sapiens), P32926; DSG3-coupled beads, scFv-anti-DSG3-GFP binding; stronger effect = lower value; binding (percent of control), % at 10 µM; 0.48% of 310,000 active;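 active = binding more than 3 SD below its plate's average and above zero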;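 also: hits lower antibody fragment binding to DSG3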
rCAG binder = binders of r(CAG) RNA repeats, primary screen, biochemical, fluorescence; r(CAG) RNA repeat, TO-PRO-1 dye displacement fluorescence; inhibition, % at 3 µM; 1.3% of 370,000 active; AID 651821, 2012;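 active = inhibition above the plate cutoff, the mean of all test compounds on that plate plus 3 SD, cut at about 35% in these data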;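 also: 0% = DMSO alone and 100% = 100 µM mitoxantrone as full dye displacement; higher means more dye released from RNA so lower well fluorescence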
proKLK7 act = proKLK7 zymogen activators, primary screen, biochemical, fluorescence intensity; Kallikrein-7 (Homo sapiens), P49862; purified proKLK7, EDANS-DABCYL substrate fluorescence; 100% is mature enzyme control, 0% vehicle; activation, % at 7 µM; 0.9% of 370,000 active;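 active = activation above the mean of all tested compounds plus 3 SD, computed per campaign excluding outliers beyond control limits, cut at about 13% in these data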
ADAM17 inh = ADAM17 inhibitors, primary screen, biochemical, QFRET; 0.83% of 370,000 active; inhibition, % at 6.95 µM; recombinant ADAM17, EDANS/DABCYL FRET peptide cleavage; Disintegrin and metalloproteinase domain-containing protein 17 (Homo sapiens), P78536;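 active = inhibition above the mean of compounds lying between control limits plus 3 SD, set per campaign, cut at about 8.5% in these data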;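 also: 0% = DMSO-only wells as the low control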
Target sequence (P78536 215-824 limits assumed): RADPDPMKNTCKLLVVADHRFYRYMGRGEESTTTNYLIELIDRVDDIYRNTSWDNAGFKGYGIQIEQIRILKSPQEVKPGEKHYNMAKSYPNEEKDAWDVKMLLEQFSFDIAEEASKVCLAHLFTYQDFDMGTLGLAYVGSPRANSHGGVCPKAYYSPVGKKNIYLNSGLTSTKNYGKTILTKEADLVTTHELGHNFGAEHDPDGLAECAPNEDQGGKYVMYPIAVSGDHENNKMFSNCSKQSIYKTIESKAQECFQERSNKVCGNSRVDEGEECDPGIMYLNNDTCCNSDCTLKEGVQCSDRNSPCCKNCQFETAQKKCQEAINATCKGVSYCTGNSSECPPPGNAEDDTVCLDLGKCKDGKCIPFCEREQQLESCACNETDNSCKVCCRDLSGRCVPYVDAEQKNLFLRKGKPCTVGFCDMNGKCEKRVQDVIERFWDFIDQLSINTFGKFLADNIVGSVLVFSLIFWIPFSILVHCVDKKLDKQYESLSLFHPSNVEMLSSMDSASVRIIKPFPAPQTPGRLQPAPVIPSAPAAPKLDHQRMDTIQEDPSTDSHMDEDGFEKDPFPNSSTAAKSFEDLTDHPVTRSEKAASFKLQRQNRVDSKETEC
ADAM10 inh = human ADAM10 inhibitors, primary screen, biochemical, QFRET, HTS | recombinant ADAM10, EDANS/DABCYL FRET peptide cleavage, 3 h | inhibition, % at 7 µM | 0.62% of 370,000 active | AID 720582, 2013;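 active = inhibition above a per-campaign cutoff equal to the mean of compounds falling between control-based bounds plus 3 SD, cut at about 20% in these data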;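 also: 0% = DMSO wells while the 100% control is not disclosed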
rCAG bind conf = small molecules binding CAG repeat RNA – biochemical, fluorescence, confirmation; 70% of 4,300 active; AID 652065, 2013; shares compounds with rCAG binder; inhibition, % at 3 µM; r(CAG) RNA repeat, TO-PRO-1 dye displacement fluorescence;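 active = inhibition above a per-plate cutoff, the mean inhibition of sample wells plus 3 SD, cut at about 35% in these data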;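 also: loss of TO-PRO-1 fluorescence as compound displaces dye from 1x1 AA loop RNA; 0% = DMSO only wells and 100% = 100 µM mitoxantrone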
dCAG dye counter = displacement of TO-PRO-1 from CAG DNA duplex, counter-screen for rCAG RNA repeat binder project, biochemical, fluorescence, TO-PRO-1 dye, d(CAG) DNA oligo | shares compounds with rCAG binder | d(CAG) DNA oligo TO-PRO-1 dye displacement | inhibition, % at 3 µM | 94% of 4,300 active;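 active = inhibition above its plate's cutoff, the mean test-well inhibition plus 3 SD, cut at about 4.8% in these data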;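 also: 0% = DNA dye mix with DMSO and 100% = 100 µM mitoxantrone; hits displace the dye from DNA and so lower well fluorescence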
DNA CAG DR = inhibitors of DNA CAG/GTC TO-PRO-1 complex, dose response, counter-screen for rCAG RNA repeat binder project, biochemical, fluorescence, TO-PRO-1 dye. shares compounds with rCAG binder. DNA CAG/GTC duplex TO-PRO-1 dye displacement fluorescence. IC50, µM. 20% of 250 active; in the data active = IC50 below about 10 µM
An asterisk follows results filed as active; i = inactive; . = no result given. Only some compounds are listed: those with a hit (about 4.7% of all), similar ones and a draw of the others.

SMILES	MPTP block	Pemphigus Ab inh	rCAG binder	proKLK7 act	ADAM17 inh	ADAM10 inh	rCAG bind conf	dCAG dye counter	others
Cn1c(=O)c(=O)n(C)c2cc(S(=O)(=O)N3CCN(c4ccccc4Cl)CC3)ccc21	.	.	6	0	6	5	.	.
COC(=O)C1=C(C)N(Cc2ccccc2C(F)(F)F)C(=NCc2ccc3c(c2)OCO3)NC1c1cccc(C(F)(F)F)c1 (centres undefined)	.	.	1	0	3	5	.	.
O=C(O)c1c2c(nc3ccc(S(=O)(=O)N4CCC(C(=O)NC5CCCCCC5)CC4)cc13)CCCC2	3	100	36*	0	-7	-40	41*	13*
CCOC(=O)C1=C(C)N=c2s/c(=C\c3ccc(OCC(=O)O)cc3)c(=O)n2C1c1ccccc1 (centres undefined)	-1	88	75*	1	-1	6	77*	35*
COc1ccc(CNC(=O)CCC(=O)N2CCN(S(=O)(=O)c3cc([N+](=O)[O-])ccc3C)CC2)cc1	-1	103	2	0	-3	-15	.	.
CCOC(=O)C1=C(C)N=c2s/c(=C3/C(=O)Nc4ccccc43)c(=O)n2C1c1ccc(C)cc1 (centres undefined)	-1	96	43*	0	4	12	53*	22*	DNA CAG DR=i
Cc1ccc(S(=O)(=O)NN=C(c2ccccc2)c2cccs2)cc1	1	104	36*	-5	-14	-56	19	6.7*
CN1CCN(c2ccc(S(=O)(=O)N3CCOCC3)cc2NC(=O)Cc2ccccc2F)CC1	2	95	0	0	-1	-4	.	.
COc1ccc(NC(=O)NC2CCCCCCC2)c(OC)c1	0	111	.	.	.	.	.	.
CCCCCCCc1nc2sc3c(c2c(=O)n1N)CC(C)(C)OC3	4	96	2	0	-3	-1	.	.
CC(C)C(OC(=O)C1=Cc2ccccc2OC1)C(=O)NCC1CCCO1 (centres undefined)	1	105	35*	1	-1	-16	48*	17*
C/C(=N/NC(=O)c1sc(NS(=O)(=O)c2ccccc2)nc1C)c1ccccc1	2	98	58*	-1	-9	0	35	7.1*
COc1ccc(-c2cn3cccnc3n2)cc1NC(=O)c1cc(OC)c(OC)c(OC)c1	0	87	-2	5	-189	i	.	.
CCOC(=O)[C@]12CCCC=C1N(CCCOC)C(=O)[C@@H]2CC(=O)NCCc1ccccc1OC	.	.	-1	-1	4	0	.	.
CC(=O)Nc1ccc(S(=O)(=O)Nc2nc3ccccc3nc2N2CCOCC2)cc1	2	100	3	0	-5	-7	.	.
O=C1CC(c2ccccc2)n2nc(N3C(=O)c4ccccc4C3=O)nc2N1 (centres undefined)	-2	118	-2	0	-6	-1	.	.
CC(c1ccco1)N(C(=O)c1ccccc1NS(=O)(=O)c1cc([N+](=O)[O-])ccc1Cl)c1ccccn1 (centres undefined)	1	109	58*	0	1	-10	53*	21*
CC(C)C[C@H](NC(=O)c1ccccn1)C(=O)N1CCC[C@H]1C(=O)NCc1ccccc1	.	.	-1	0	-1	-9	.	.
Cc1ccc(NC(=O)Nc2nc(-c3ccc(C)s3)cs2)cc1	5	101	52*	0	-2	8	17	21*
COc1ccc(Cn2cc(COC(=O)N3CCCC3)nn2)cc1	.	.	0	0	-1	1	.	.
CN(Cc1ccco1)C(=O)[C@@H](Cc1ccccc1)NC(=O)[C@H]1O[C@@H](n2ccc(=O)[nH]c2=O)[C@H](O)[C@@H]1O	.	.	2	0	2	3	.	.
O=C1CSC(c2ccc(F)cc2)N1c1c(F)cccc1F (centres undefined)	0	99	-5	0	2	8	.	.
NNC(=S)Nc1cccc(-c2n[nH]c(=S)o2)c1	0	106	51*	0	-7	-25	18	6.8*
COc1ccc(OCC(=O)Nc2cc(NC(=O)COc3ccc(OC)cc3)cc(C(=O)O)c2)cc1	1	118	38*	0	-4	6	52*	17*
COc1cc(/C=N/NS(=O)(=O)c2ccc3ccccc3c2)ccc1OCc1ccc(C(=O)O)cc1	3	95	48*	0	-6	-10	40*	11*
SMILES	MPTP block	Pemphigus Ab inh	rCAG binder	proKLK7 act	ADAM17 inh	ADAM10 inh	rCAG bind conf	dCAG dye counter	others
CCc1cc(=O)oc2cc(C)c(CN3CCCCC3)c(O)c12	5	.	22	-1	-2	-3	.	.
COc1cc(/C=N/NC(=O)C(Cc2c[nH]c3ccccc23)NC(=O)OCC(C)C)cc([N+](=O)[O-])c1O (centres undefined)	1	99	57*	0	5	-2	69*	25*
Cc1ccc(NS(=O)(=O)c2ccc(Cl)s2)nc1	-1	.	3	1	-5	-16	.	.
O=C(O)c1ccc(C2(c3ccc(C(=O)O)cc3)OC(=O)c3ccccc32)cc1	-2	116	-3	0	4	4	.	.
Brc1cc2c(cc1COc1ccc(-c3nn[nH]n3)cc1)OCO2	-2	118	35*	0	0	7	25	6.5*
COc1cccc(O)c1CN1CCC(C(=O)Nc2ccc(Oc3cccnc3)cc2)CC1	18	111	-7	0	-1	-3	.	.
Cc1ccc(NC(=O)c2cc(S(=O)(=O)N3CCOCC3)cn2C)cc1Cl	-2	98	5	1	0	3	.	.
Cc1cc(C)cc(NS(=O)(=O)c2ccc(NC(=O)C3CCCCC3C(=O)O)cc2)c1 (centres undefined)	-4	107	36*	0	1	-4	25	4.8*
CC(=O)COc1ccc2c3c(c(=O)oc2c1C)CCCCC3	-1	109	-3	0	-127	-411	.	.
COc1cc(NC(=O)COC(=O)CNC(=O)C2CCCCC2)cc(OC)c1	-2	96	1	-1	3	-5	.	.

Screening results from PubChem.
